A selection: hits, their analogues and other compounds. The true share with any hit is near 1.7%.
Vif inh – inhibitors of HIV Vif; HEK293T cells, Vif self-association by quenched fluorescence, imaging, 24 h; inhibition, % at 7.49 µM; actives 0.35% (n = 340,000); AID 602346; in the data active means inhibition above about 50%, passing the limit was not always enough
ARNT-TACC3 inh – disrupts binding between human ARNT and TACC3; inhibition, % at 9.99 µM; AID 623870; AlphaScreen His-ARNT PAS-B/GST-TACC3 binding, luminescence; TACC3 fragment carries E629A point mutation; actives 0.66% (n = 390,000);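 active means mean inhibition of replicates at least 50% and at least half of replicates each reaching 50%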
Glyco luc inh – N-linked glycosylation inhibition; D54 ERlucT glycosylation luciferase reporter, 24 h; percent of 100 nM tunicamycin response; reporter increase, % at 12.5 µM; actives 0.23% (n = 360,000);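 active means mean luciferase reporter signal, scaled so untreated is 0 and the glycosylation-blocking control 100, at or above a set limit in every replicate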;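 further: luciferase carries N-glycosylation sites so blocking glycosylation raises the light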
H9c2 protect – protects H9c2 cardiomyocytes from peroxide injury. H2O2 injury protection, ATPLite, 2 h. protection from H2O2 cell death, % at 20 µM. actives 0.63% (n = 360,000). AID 588492;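 active means compounds giving at least 50% protection of heart cells from peroxide-induced death in the single-dose screen, raw or plate-pattern-corrected value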
aDG glyco act – alpha-DG glycosylation activation; actives 0.22% (n = 360,000); activation, % at 10 µM; Pro5-aDG cells, alpha-DG glycosylation AlphaScreen (IIH6); 0% Pro5, 100% B10-LARGE cell signal; AID 624168;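 active means activation of at least 8% versus controls, or a plate z-score of at least 8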;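 further: Pro5 are CHO cells carrying HIG-tagged alpha-DG that lacks glycosylation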
ARNT Alpha ctr-1 – AlphaScreen artifact in ARNT/TACC3 counter-screen; shares compounds with ARNT-TACC3 inh; His-ARNT PASB-GST AlphaScreen artifact counter-screen, luminescence; AC50, µM (doses to about 68 µM); actives 50% (n = 1,200); AID 651705;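 active means every separate test run was called active for a drop in luminescence, with AC50 within twice the top valid dose, actives reach about 71 µM in these data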
ARNT Alpha ctr-2 – AlphaScreen artifact flagged for ARNT-TACC3 inhibitors. AC50, µM. actives 70% (n = 45). shares compounds with ARNT-TACC3 inh. Dual-tagged His-ARNT PASB-GST AlphaScreen artifact counter-screen. AID 720564;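 active means luminescence drop, with half-maximal potency fitted within twice the sample's top valid dose, cut at about 70 µM in these data; inactive means the rest, including signal moving the wrong way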
Each line names hits and unclear results; the compound was inactive in the other large screens (follow-up assays come after a bar, where shown).

CN(C)C(=O)C[C@@H]1C[C@@H]2c3cc(NC(=O)CC4CC4)ccc3O[C@@H]2[C@@H](CO)O1	none (no result: Vif inh, Glyco luc inh, H9c2 protect, aDG glyco act)
COC(=O)c1ccc(NC(=O)c2ccc(NS(=O)(=O)c3cccc4cccnc34)cc2)cc1	none
CC=Cc1ccc2n(c1=O)C[C@@H]1[C@@H](CO)[C@H](C(=O)NCCC)N(Cc3ccccn3)[C@H]21 (mixture of isomers)	none (no result: Vif inh, Glyco luc inh, H9c2 protect, aDG glyco act)
Oc1c(I)cc(I)c2cccnc12	ARNT-TACC3 inh 55 | ARNT Alpha ctr-1 50µM
O=C(CN1CC(=O)Oc2ccccc21)NCc1ccco1	ARNT-TACC3 inh 61 | ARNT Alpha ctr-1 19µM
c1ccc(-c2nnc(-c3ccccn3)nc2N2CCC(c3ccccc3)C2)cc1 (configuration not stated)	none (no result: Vif inh, ARNT-TACC3 inh, Glyco luc inh, H9c2 protect, aDG glyco act) | ARNT Alpha ctr-1 4.8µM
Cc1nnc(N/N=C/c2ccc(-c3ccc(Br)cc3)o2)n1N	ARNT-TACC3 inh 51 | ARNT Alpha ctr-1 inactive
Cc1ccn2c(Nc3ccccc3C)c(-c3ccccn3)nc2c1	ARNT-TACC3 inh 70 | ARNT Alpha ctr-1 21µM
COC(=O)c1ccc(C(=O)O)nc1	ARNT-TACC3 inh 53 | ARNT Alpha ctr-1 inactive
CN(C)CC(=O)N[C@@H]1CC[C@H](CCn2cc(C3CCCC3)nn2)O[C@@H]1CO	none (no result: Vif inh, Glyco luc inh, H9c2 protect, aDG glyco act)
N#C[C@H]1N[C@@H](CO)[C@H]1c1ccc(C#CC2CCCC2)cc1	none (no result: Vif inh, Glyco luc inh, H9c2 protect, aDG glyco act)
O=C(O)C1Nc2c(O)cc(Cl)c([N+](=O)[O-])c2C2C=CCC12 (configuration not stated)	ARNT-TACC3 inh 58 (no result: Vif inh) | ARNT Alpha ctr-1 31µM
Cc1ccc(Cn2cccc(NS(C)(=O)=O)c2=O)cc1	ARNT-TACC3 inh 64 | ARNT Alpha ctr-1 inactive
c1c[nH]c(CN2CCN(Cc3ncc[nH]3)CC2)n1	ARNT-TACC3 inh 53 | ARNT Alpha ctr-1 inactive
COc1ccc(S(=O)(=O)N(C)C[C@H]2Oc3ccc(NC(=O)CCC(F)(F)F)cc3C(=O)N([C@@H](C)CO)C[C@@H]2C)cc1	none (no result: Vif inh, Glyco luc inh, H9c2 protect, aDG glyco act)
c1ccc(-c2nnc(-c3ccccn3)nc2Nc2cnc3ccccc3n2)cc1	none (no result: Vif inh, ARNT-TACC3 inh, Glyco luc inh, H9c2 protect, aDG glyco act) | ARNT Alpha ctr-1 0.76µM
CC(C)CC#Cc1cnc2c(c1)C(=O)N([C@H](C)CO)C[C@H](C)[C@H](CN(C)C(=O)Cc1ccccc1)O2	none (no result: Vif inh, Glyco luc inh, H9c2 protect, aDG glyco act)
CC(C)C#Cc1ccc2c(c1)O[C@@H](CN(C)C(=O)c1cnccn1)[C@H](C)CN([C@@H](C)CO)S2(=O)=O	none (no result: Vif inh, Glyco luc inh, H9c2 protect, aDG glyco act)
Cc1ccc(S(=O)(=O)N(C)C[C@H]2Oc3ncc(-c4ccccc4)cc3C(=O)N([C@H](C)CO)C[C@@H]2C)cc1	none (no result: Vif inh, Glyco luc inh, H9c2 protect, aDG glyco act)
CCOC(=O)N1CCN(S(=O)(=O)c2cc(-c3nn4c(C)nnc4c4ccccc34)ccc2C)CC1	none
CC(C)NC(=O)N(C)C[C@H]1Oc2ncc(-c3ccccc3F)cc2C(=O)N([C@@H](C)CO)C[C@H]1C	none (no result: Vif inh, Glyco luc inh, H9c2 protect, aDG glyco act)
CCN(CC(=O)NCc1cccs1)CC(=O)Nc1cccc(S(N)(=O)=O)c1	ARNT-TACC3 inh 26 | ARNT Alpha ctr-1 inactive
Cc1ccc(N(C)S(=O)(=O)c2cccc(C(=O)Oc3ccc4c(C)cc(=O)oc4c3)c2)cc1	ARNT-TACC3 inh 53 | ARNT Alpha ctr-1 inactive
CN(Cc1cnc2nc(N)nc(N)c2n1)c1ccc(C(=O)NC(CCC(=O)O)C(=O)O)cc1 (configuration not stated)	ARNT-TACC3 inh 15 | ARNT Alpha ctr-1 inactive
COCC(=O)Nc1ccc2c(c1)C(=O)N(C)C[C@@H](OC)[C@H](C)CN(C(=O)c1ccccc1)[C@@H](C)CO2	none (no result: Vif inh, Glyco luc inh, H9c2 protect, aDG glyco act)
O=C(CSc1ccc(-c2ccccn2)nn1)N1CCCC1	ARNT-TACC3 inh 85 | ARNT Alpha ctr-1 48µM | ARNT Alpha ctr-2 23
O=C(CNCc1ccccn1)N1CCc2ccccc2C1	ARNT-TACC3 inh 77 | ARNT Alpha ctr-1 17µM
COc1cc(OC)c2c(-c3ccccc3)cc(=O)oc2c1C(CCN1CCCCC1)c1ccc(N(C)C)cc1 (configuration not stated)	ARNT-TACC3 inh 44 | ARNT Alpha ctr-1 12µM
CCOc1ccc2c(c1)C(N(CCN1CCOCC1)C(=O)Nc1ccccc1)CC(C)(C)O2 (configuration not stated)	ARNT-TACC3 inh 58 | ARNT Alpha ctr-1 inactive
C[C@H](CO)N1C[C@H](C)[C@H](CN(C)Cc2ccc(-c3ccccc3)cc2)Oc2cc(C#CC(C)(C)O)ccc2S1(=O)=O	none (no result: Vif inh, Glyco luc inh, H9c2 protect, aDG glyco act)
FC(F)(F)c1cc(-c2nn[nH]n2)cc(C(F)(F)F)c1	none (no result: Vif inh, ARNT-TACC3 inh, Glyco luc inh, H9c2 protect, aDG glyco act) | ARNT Alpha ctr-2 inactive
C[C@@H]1CN([C@@H](C)CO)C(=O)Cc2cc(NC(=O)Nc3ccc(C(F)(F)F)cc3)ccc2O[C@@H]1CN(C)C(=O)Nc1ccc(C(F)(F)F)cc1	none (no result: Vif inh, Glyco luc inh, H9c2 protect, aDG glyco act)
C[C@H](CO)N1C[C@H](C)[C@H](CN(C)C(=O)Nc2ccc(N3CCCCC3)cc2)OCc2cn(nn2)CCCC1=O	none (no result: Vif inh, Glyco luc inh, H9c2 protect, aDG glyco act)
COc1ccccc1-c1nc(-c2ccccn2)no1	none
N#C/C(=C\Nc1ccc2cn[nH]c2c1)c1nc(-c2ccc(Cl)cc2)cs1	none
Cc1cccc(Nc2nc(-c3ccccn3)nnc2-c2ccccc2)n1	none (no result: Vif inh, ARNT-TACC3 inh, Glyco luc inh, H9c2 protect, aDG glyco act) | ARNT Alpha ctr-1 0.53µM
COc1ccc(OC)c(NC(=O)COC(=O)Cn2nnc(-c3ccccc3)n2)c1	ARNT-TACC3 inh active | ARNT Alpha ctr-1 inactive
Cc1ccc(-c2ccc3c(c2)O[C@@H](CN(C)S(C)(=O)=O)[C@@H](C)CN([C@@H](C)CO)S3(=O)=O)cc1	none (no result: Vif inh, Glyco luc inh, H9c2 protect, aDG glyco act)
O=C1c2ccccc2C(=O)c2c(Nc3ccc(CCO)cc3)ccc(O)c21	none
CCCCCc1cc(=O)oc2c(C(CCN(CC)CC)c3ccc(N(C)C)cc3)c(OC)cc(OC)c12 (configuration not stated)	ARNT-TACC3 inh 50 | ARNT Alpha ctr-1 12µM
Cc1ccc(NC(=O)NNC(=O)c2ccc3c(c2)NC(=O)C(C)(C)O3)cc1	none
COCC(=O)NC[C@H]1[C@H](c2ccc(-c3ccccc3)cc2)[C@H](CO)N1C(C)=O	none (no result: Vif inh, Glyco luc inh, H9c2 protect, aDG glyco act)
c1ccc(-c2csc(Nc3nc(-c4ccccn4)nnc3-c3ccccc3)n2)cc1	none (no result: Vif inh, ARNT-TACC3 inh, Glyco luc inh, H9c2 protect, aDG glyco act) | ARNT Alpha ctr-1 2.2µM
C[C@H](CO)N1C[C@H](C)[C@H](CN(C)CC2CC2)Oc2c(NC(=O)c3nc4ccccc4s3)cccc2C1=O	none (no result: Vif inh, Glyco luc inh, H9c2 protect, aDG glyco act)
O=C(CSc1ccc(-c2ccccn2)nn1)c1ccccc1	ARNT-TACC3 inh 75 | ARNT Alpha ctr-1 15µM
O=C(CSc1ccc(-c2ccccn2)nn1)NC1CCCC1	ARNT-TACC3 inh 59 | ARNT Alpha ctr-1 18µM
c1ccc(-c2nnc(-c3ccccn3)nc2N2CCC(N3CCOCC3)CC2)cc1	none (no result: Vif inh, ARNT-TACC3 inh, Glyco luc inh, H9c2 protect, aDG glyco act) | ARNT Alpha ctr-1 0.92µM
O=C(O)c1ncn(Cc2ccccc2)c1C(=O)O	ARNT-TACC3 inh 62 | ARNT Alpha ctr-1 inactive
Cc1nnc(-c2ccccc2)nc1N1CCOCC1	none
CC(C)CN(C(=O)COC(=O)Cc1ccc(Cl)cc1)c1c(N)n(Cc2ccccc2)c(=O)[nH]c1=O	none
C[C@H]1CN([C@@H](C)CO)C(=O)c2cccc(NC(=O)Nc3cccc4ccccc34)c2O[C@H]1CN(C)C(=O)NC1CCCCC1	none (no result: Vif inh, Glyco luc inh, H9c2 protect, aDG glyco act)
c1ccc(-c2nnc(-c3ccccn3)nc2N2CCN(c3ccncc3)CC2)cc1	none (no result: Vif inh, ARNT-TACC3 inh, Glyco luc inh, H9c2 protect, aDG glyco act) | ARNT Alpha ctr-1 2.1µM
